Drawing on PubChem BioAssay AID1631 (National Center for Advancing Translational Sciences (NCATS), 2009), this text covers Potency and activation for 99 molecules.

Among all 260,000 compounds or so, about 890 (0.34%) were called active. Entries that show only a call come without a potency. Roughly 1% stayed inconclusive and do not appear here. The call rests on the fitted dose curve; in most records, active means well fitted activation curve with a large enough effect; inconclusive means small, poorly fitted or top-dose-only effect; inactive means no such curve, though single readings can be large or run the other way. This excerpt belongs to a sample that is enriched for actives.
Potency means the concentration at half of the fitted maximal effect.

Chain of Pyruvate kinase PKM (Homo sapiens) (P14618 whole entry, looked up, canonical isoform): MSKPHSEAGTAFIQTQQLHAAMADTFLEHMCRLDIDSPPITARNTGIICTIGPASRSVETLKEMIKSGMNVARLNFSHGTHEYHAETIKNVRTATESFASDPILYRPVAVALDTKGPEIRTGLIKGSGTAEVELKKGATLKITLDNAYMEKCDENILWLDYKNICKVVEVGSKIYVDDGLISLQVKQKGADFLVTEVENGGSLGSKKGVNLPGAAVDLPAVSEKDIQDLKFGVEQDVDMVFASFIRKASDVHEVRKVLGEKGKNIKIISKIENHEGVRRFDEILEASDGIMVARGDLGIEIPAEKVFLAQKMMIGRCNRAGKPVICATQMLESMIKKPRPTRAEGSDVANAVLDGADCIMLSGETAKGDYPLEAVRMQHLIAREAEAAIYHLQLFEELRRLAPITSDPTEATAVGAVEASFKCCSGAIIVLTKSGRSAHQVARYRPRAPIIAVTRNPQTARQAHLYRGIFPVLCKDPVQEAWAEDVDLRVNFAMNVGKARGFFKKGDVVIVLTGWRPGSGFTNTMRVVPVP

The experiment has as its target Pyruvate kinase PKM (Homo sapiens) (UniProt P14618). In words: qHTS Assay for Activators of Human Muscle isoform 2 Pyruvate Kinase. Further: nearly all actives have a fitted effect of over 55% in size. The following applies: purified PKM2, Kinase-Glo ATP luminescence; Potency: activation; series mostly up to 57.5 µM. In outline: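 Purified hPK-M2 (>95%) run at intermediate activity with 0.1 mM ADP and 0.5 mM PEP in 50 mM imidazole pH 7.2, KCl, MgCl2; 1 h room temperature. ATP formed read by Kinase-Glo luminescence; normalized to uninhibited and no-enzyme controls.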
(In general: Quantitative high-throughput screening tests each substance at several concentrations.)
With `Nc1nnc(SCn2nnc3ccccc3c2=O)s1`, the Potency entry is “inactive”.

As to `COc1cccc(NC(=O)CSc2nnc(Cc3ccc(OC)c(OC)c3)o2)c1`, the Potency was 14.1 µM (active).

As for `c1ccc(Cc2ccc(OCCn3ccnc3)cc2)cc1`, the Potency entry was “inactive”.

On to `CCOc1cc(-c2cc(-c3ccc(NC(C)=O)cc3)nc(N)c2C#N)ccc1O`, for which the Potency entry is “inactive”.

For `COc1ccc(C(=O)NCC(=O)N/N=C/c2cccnc2)cc1`, the activation was 0.538% [at 0.46 µM, 0% is enzyme alone, no compound] (inactive).

Consider `Nc1cccc(S(=O)(=O)Nc2ccc(SC(F)F)cc2)c1`, for which the Potency was 14.1 µM (active).

For `COc1ccc(NC(=O)CSc2nc3ccccc3c(=O)n2C)cc1`, the Potency result was “inactive”.

`Cc1ccccc1C(=O)N1CCN(c2ccc(NC(=O)c3cccs3)cc2)CC1`: the Potency result was “inactive”.

Turning to `Cc1cccc(CSc2nc3c(c(=O)n2C)SCC3)c1`, the Potency was 15.8 µM (active).

For `CC(C)NS(=O)(=O)c1ccc(OCC(=O)NC2CCCCCC2)cc1`, the Potency result is “inactive”.

Turning to `CCC(C)C(=O)Nc1ccccc1N1CCN(c2ccc(F)cc2)CC1` (centres undefined), the Potency entry was “inactive”.

Consider `COc1ccc(N(C(=O)c2snc(C(N)=O)c2N)C(C(=O)NC2CCCC2)c2ccc(C)o2)c(OC)c1` (centres undefined), for which the Potency result is “inactive”.

Consider `C/C(=N\NC(=O)c1ccoc1C)c1ccccc1O`, for which the Potency result is “inactive”.

Consider `COc1ccc(C2=NN(C(=O)CCC(=O)O)C(c3cccs3)C2)cc1OC` (centres undefined), for which the Potency result is “inactive”.

As for `CCN(C(=O)C1CCCN(c2nc(-c3ccc(OC)cc3)no2)C1)c1ccc(OC)cc1` (centres undefined), the Potency result was “inactive”.

Consider `CCOC(=O)C1(CCOc2ccccc2)CCN(Cc2cc(OC)cc(OC)c2)CC1`, for which the Potency entry is “inactive”.

As for `CC(=O)c1cc(C#N)c(SCC(=O)C(C)(C)C)nc1C`, the Potency result is “inactive”.

In the case of `CCCn1c(CCNc2nc(-c3ccc(OC)cc3)cs2)nc2ccccc21`, the Potency result is “inactive”.

Turning to `COC(=O)c1ccccc1NC(=O)C1CCN(C(=O)N2CCOc3ccccc32)CC1`, the Potency entry is “inactive”.

In the case of `COc1ccc(CCn2c(=N)c(C(=O)NCc3ccco3)cc3c(=O)n4cccc(C)c4nc32)cc1`, the Potency result was “inactive”.

Consider `COC(=O)c1[nH]c2ccccc2c1NC(=O)CN1CCCc2ccccc21`, for which the Potency is 28.2 µM (active).

For the molecule `CCOC(=O)C1(Cc2ccccc2C)CCCN(C(=O)c2ccc(COC)o2)C1` (centres undefined), the Potency result was “inactive”.

`O=[N+]([O-])c1ccc2c(c1)Nc1nc3ccccc3nc1N2`: the Potency entry was “inactive”.

On to `Cc1cc(NC(=O)c2ccco2)c(=O)n(Cc2c(F)cccc2Cl)c1`, for which the Potency entry is “inactive”.

For `Cc1ccc(C)c(OCc2cc(C(=O)N3CCN(c4cnccn4)CC3)no2)c1`, the Potency entry was “inactive”.

As to `O=C(c1ccccc1)N1CCN(C(=O)c2cc3nc(-c4ccccc4)cc(C(F)(F)F)n3n2)CC1`, the Potency result is “inactive”.

Consider `CSc1ccc(S(=O)(=O)N2CCC(C(=O)NCCc3ccccc3)CC2)cc1`, for which the Potency entry is “inactive”.

On to `CCn1c(SCc2ccccc2)nc2c(c1=O)SCC2`, for which the Potency result was “inactive”.

Take `CN(NS(=O)(=O)c1cccs1)c1ncc(C(F)(F)F)cc1Cl`: the Potency entry is “inactive”.

On to `COc1cccc(OCC(O)CNC(=O)c2oc3c(C)c(C)ccc3c2C)c1` (centres undefined), for which the Potency result is “inactive”.

On to `C/C(=N\N(C)C)c1ccc(OCCOc2ccc([N+](=O)[O-])cc2)cc1`, for which the Potency entry is “inactive”.

As to `S=C(Nc1ccc(Br)cc1)NC1CCN(Cc2ccccc2)CC1`, the Potency result is “inactive”.

As for `CN(C)N=Nc1ccc2nc[nH]c2c1`, the Potency is 10 µM (active).

As to `CCc1nnc(NC(=O)c2c(O)c3c([nH]c2=O)CCCC3)s1`, the Potency result is “inactive”.

With `Cc1cc(C)n(C(=O)c2ccc(S(=O)(=O)N3CCCC3)cc2)n1`, the Potency entry is “inactive”.

Regarding `CCOC(=O)c1cc(C(=O)Nc2ccc(S(=O)(=O)Nc3ccc(OC)cc3)cc2)nn1C`, the Potency entry was “inactive”.

As for `C=CCn1c(SCC(=O)NCC2CCCO2)nc2sc(C)c(C)c2c1=O` (centres undefined), the Potency entry is “inactive”.

For `CCn1c(=O)c(=O)n(CC)c2cc(S(=O)(=O)N3CCc4ccccc43)ccc21`, the Potency result is “inactive”.

On to `N#C[C@]1(S(=O)(=O)c2ccccc2)C[C@@H]2ON=C(c3cccc(Br)c3)[C@@H]2C1`, for which the Potency entry is “inactive”.

Take `COc1cccc(Nc2nnc(SCC(=O)N3CC(=O)Nc4ccccc43)s2)c1`: the Potency entry was “inactive”.

On to `C/C=C\C=C\C(=O)N1CC2(CC(c3cccc(NC(=O)/C(C)=C\C)c3)=NO2)C[C@H]1C(N)=O` (some centres undefined), for which the Potency was 3.55 µM (active).

As for `O=C(CC1C(=O)NCCN1C(=O)c1ccc([N+](=O)[O-])cc1)Nc1cccc(Cl)c1` (centres undefined), the Potency entry was “inactive”.

As to `O=c1cc(Cn2nnc(-c3ccc(Cl)cc3)n2)nc2sccn12`, the Potency is 14.1 µM (active).

Regarding `O=C(Nc1ccc(C(=O)N2CCCCC2)cc1)c1cccc([N+](=O)[O-])c1`, the Potency result is “inactive”.

For `COc1cccc(CC(=O)Nc2nc(-c3ccc(OC)c(OC)c3)cs2)c1`, the Potency entry was “inactive”.

Consider `CCCC(C(=O)NC1CCCC1)N(C(=O)Cn1nnc(-c2ccc(C)o2)n1)c1cccc(O)c1` (centres undefined), for which the Potency result was “inactive”.

Take `Cc1cc(C)c(SCCc2ccncc2)c(C)c1`: the Potency entry is “inactive”.

As for `Nc1c(Cl)cc(-c2csc(N3CCCC3c3nc4cc(Cl)c(Cl)cc4n3CCOCCO)n2)cc1Cl` (centres undefined), the Potency result was “inactive”.

On to `CCOc1ccc(NS(=O)(=O)c2ccc(OCC(=O)NCCCOC)cc2)cc1`, for which the Potency result is “inactive”.

Regarding `CCN(C(=O)COc1ccc(C(=O)c2ccccc2)cc1)c1ccccc1`, the Potency result is “inactive”.

`CC(CN1CCOCC1)OC(=O)c1ccc(C(C)(C)C)cc1` (centres undefined): the Potency result is “inactive”.

As for `O=C(NCc1cccs1)C1CCN(S(=O)(=O)c2ccc(Cl)cc2)CC1`, the Potency was 14.1 µM (active).

In the case of `O=C(Nc1cccc(F)c1)NC1CCCc2ccccc21` (centres undefined), the Potency entry was “inactive”.

On to `O=C(NCC(=O)N1CCN(c2ncc(C(F)(F)F)cc2Cl)CC1)c1ccc(Br)o1`, for which the Potency entry is “inactive”.

Consider `Cc1cccc(NC(=S)NCCc2ccc(Cl)cc2)c1C`, for which the Potency result is “inactive”.

Regarding `O=C(Nc1cccc(-n2cnnn2)c1)c1cccnc1`, the Potency entry is “inactive”.

Consider `CCCc1cc(C(=O)N2CCCC(CO)(CCCc3ccccc3)C2)n(C)n1` (centres undefined), for which the Potency entry is “inactive”.

As for `CCOc1ccccc1NC(=S)NC(=O)CCc1ccccc1`, the Potency entry is “inactive”.

For `O=c1cc(CO)oc(C(Nc2cccc(C(F)(F)F)c2)c2ccccn2)c1O` (centres undefined), the Potency is 25.1 µM (active).

Consider `CCOc1ccccc1NC(=S)N1CCN(c2cccc(C)c2C)CC1`, for which the activation was -8.49% [at 11.5 µM, 0% is enzyme alone, no compound] (inactive).

Turning to `O=c1c2ccccc2nnn1CSc1nnnn1-c1ccccc1`, the Potency was 28.2 µM (active).

As to `CCc1ccc(CNC(=O)C2CCN(c3nnc(C)c4c(C)n(-c5ccc(C)cc5)nc34)CC2)cc1`, the activation is -0.982% [at 0.46 µM, 0% is enzyme alone, no compound] (inactive).

As for `O=C(Nc1nc2ccc([N+](=O)[O-])cc2s1)c1ccc(S(=O)(=O)N2CCCc3ccccc32)cc1`, the Potency entry was “inactive”.

With `CS(=O)(=O)Nc1ccc(C2=NN(S(C)(=O)=O)C(c3cccs3)C2)cc1` (centres undefined), the Potency entry was “inactive”.

As for `CC1CCN(C(=S)NC(=O)c2ccccc2Br)CC1`, the Potency result is “inactive”.

As for `O=C(CCCC(=O)N1CCN(c2cccc(Cl)c2)CC1)c1ccccc1`, the Potency entry was “inactive”.

As to `Cc1ccc(NS(=O)(=O)c2cc3c(cc2C)NC(=O)CO3)cc1`, the Potency was 5.62 µM (active).

Take `CC(C)C(C)NC(=O)COc1nc2ccccc2nc1N(C)C1CCCCC1` (centres undefined): the Potency entry was “inactive”.

Take `COc1ccc(-n2nc(C(=O)NCC(=O)N3CCN(c4ccccc4OC)CC3)c3ccccc3c2=O)c(OC)c1`: the Potency entry was “inactive”.

Consider `COc1ccc(C2CC(c3ccccc3)=NN2C(=O)c2ccc(Cl)c([N+](=O)[O-])c2)cc1` (centres undefined), for which the Potency entry was “inactive”.

With `CCn1cc(CN2CCC(C(=O)Nc3cccc(-c4cccc(Cl)c4)c3)CC2)c(C)n1`, the Potency result is “inactive”.

Take `COc1ccccc1-c1nnc(SCC(=O)Nc2ccccc2)o1`: the Potency result was “inactive”.

For `Cc1noc(C)c1CSCC(=O)N(CCC(C)C)c1c(N)n(Cc2ccccc2)c(=O)[nH]c1=O`, the Potency result is “inactive”.

In the case of `COc1ccccc1CN(C)C(=O)c1cc2ccccc2o1`, the Potency result is “inactive”.

As to `CCC(C)c1ccccc1NC(=O)CN(C)CC(=O)Nc1ccccc1SC` (centres undefined), the Potency result was “inactive”.

On to `COc1ccc(CCNS(=O)(=O)c2cc3c(cc2C)NC(=O)CO3)cc1OC`, for which the Potency entry was “inactive”.

`COc1ccc(CNS(=O)(=O)c2cc(-c3cc(C)no3)ccc2C(C)C)cc1`: the activation is 2.22% [at 0.46 µM, 0% is enzyme alone, no compound] (inactive).

For `CC1CCN(C2=NC(=O)/C(=C/c3ccc(O)cc3)S2)CC1`, the activation is -2.26% [at 11.5 µM, 0% is enzyme alone, no compound] (inactive).

Consider `CCN1C(=S)N[C@@H](CCc2ccccc2)[C@H](C(=O)OC)[C@H]1C`, for which the Potency result was “inactive”.

Consider `C[N+](C)(C)CCNC(=O)c1c(O)c2c([nH]c1=O)CCCC2`, for which the Potency result is “inactive”.

`CC(=O)c1ccc(N2CCN(C(=O)c3ccc4nc[nH]c4c3)CC2)cc1`: the Potency entry is “inactive”.

For `Cc1ccc(S(=O)(=O)NC2CCCCCC2)cc1C(N)=O`, the Potency result was “inactive”.

With `CC(C)c1ccc(NC(=O)C2CCCN(S(=O)(=O)c3cccnc3)C2)cc1` (centres undefined), the Potency result is “inactive”.

`COc1cc(/C=N/Nc2nc3ccccc3s2)ccc1O`: the Potency entry is “inactive”.

In the case of `Cc1ccc(-n2ncc3c2CC(C)(C)CC3NC(=O)Cc2c(C)noc2C)cc1` (centres undefined), the Potency entry was “inactive”.

With `NC(=S)c1ccc(C(N)=S)o1`, the Potency was 15.8 µM (active).

With `O=C(Nc1cccc(C(F)(F)F)c1)c1cnccn1`, the Potency result was “inactive”.

As for `O=C(Cc1ccc(Cl)c(Cl)c1)Nc1ccc(SC(F)F)cc1`, the Potency result is “inactive”.

As to `Cc1ccc(C)c(S(=O)(=O)Nc2cc(C)on2)c1`, the Potency entry was “inactive”.

For `COC(=O)c1ccc(CN2CCCC(C(=O)Nc3cccc(-n4cnnn4)c3)C2)cc1` (centres undefined), the Potency entry is “inactive”.

Regarding `O=C(N/N=C/c1cccc(OCc2ccccc2)c1)c1ccc(Br)o1`, the Potency entry is “inactive”.

For the molecule `CN1CCCN(S(=O)(=O)c2ccc3c(c2)OCCO3)CC1`, the Potency is 3.55 µM (active).

Turning to `CCOC(=O)C1(CCOc2ccccc2)CCN(Cc2ccc(C#CCCO)cc2)CC1`, the Potency entry was “inactive”.

Take `Cc1cc(C(F)(F)F)nc(SCC(=O)Nc2nccs2)n1`: the Potency result was “inactive”.

`CSc1ccc(S(=O)(=O)Nc2cccc(F)c2)cc1`: the Potency entry was “inactive”.

For the molecule `CCC1CCCCN1C(=S)Nc1ccc(S(=O)(=O)Nc2ncccn2)cc1` (centres undefined), the Potency result is “inactive”.

In the case of `O=C(O)c1cccc2c1C(=O)N(C1CCCC1)C2`, the Potency entry was “inactive”.

Take `Cc1nc(SCC(=O)N2CC(=O)Nc3ccccc32)c2c(C)c(C)sc2n1`: the Potency was 12.6 µM (active).

Take `COc1ccc(Nc2ncnc3ccc(Br)cc23)c(OC)c1`: the Potency result was “inactive”.
